# The list is not random: actives were taken first. Their share in the collection is about 27%.
# CYP2C9 inhib: inhibitors of human CYP2C9 | P11712 | 96,000 compounds, 20% hits | CYP2C9 Supersomes, luciferin-H conversion, luminescence | inhibition, % at 5 µM;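 active = blocking of liver enzyme CYP2C9 beyond about 50% at 5 µM, limit read from the data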
# Target sequence (P11712 whole entry, looked up): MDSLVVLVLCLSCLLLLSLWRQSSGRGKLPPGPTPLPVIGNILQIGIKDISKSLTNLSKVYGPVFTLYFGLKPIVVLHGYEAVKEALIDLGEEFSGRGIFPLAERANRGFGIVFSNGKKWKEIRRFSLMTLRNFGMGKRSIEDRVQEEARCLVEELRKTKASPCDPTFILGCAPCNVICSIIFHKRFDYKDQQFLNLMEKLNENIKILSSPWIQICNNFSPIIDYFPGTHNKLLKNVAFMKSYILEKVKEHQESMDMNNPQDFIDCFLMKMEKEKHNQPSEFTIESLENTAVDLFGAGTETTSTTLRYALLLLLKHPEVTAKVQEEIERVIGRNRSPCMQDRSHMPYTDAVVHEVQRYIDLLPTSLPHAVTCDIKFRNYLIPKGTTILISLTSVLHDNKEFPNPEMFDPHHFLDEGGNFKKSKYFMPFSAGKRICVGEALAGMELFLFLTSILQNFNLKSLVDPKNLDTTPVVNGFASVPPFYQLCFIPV
# CYP2C9 act: activators of human CYP2C9; recombinant CYP2C9, luciferin-H conversion, luminescence; stronger effect = higher value; factor 1 = untreated enzyme, 0 = blocked; activation factor at 5 µM; 96,000 compounds, 1.4% hits; P11712;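 active = activation factor of 2 or more for CYP2C9 at a 5 µM dose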;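 note: 0 = sulfaphenazole-blocked wells and 1 = vehicle-only wells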
# sEH inhibitor: blocks human soluble epoxide hydrolase activity; P34913; recombinant human sEH enzymatic activity assay; inhibition, % at 2 µM; 91,000 compounds, 0.34% hits; AID 707; in the data active = inhibition above about 80%
# CYP2C19 activ: cytochrome P450 2C19 (human) activation; P33261; recombinant CYP2C19, luciferin-H EGE luminescence; stronger effect = higher value; 0 = fully inhibited enzyme, 1 = untreated enzyme; activation factor at 5 µM; 96,000 tested, under 10 active;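 active = activation factor of at least 2 at 5 µM in the primary screen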;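 note: 0 = wells with 2.5 mM tranylcypromine and 1 = vehicle-only wells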
# sEH act: increases human soluble epoxide hydrolase activity. 91,000 compounds, 0.04% hits. purified human sEH enzymatic activity, activator screen. activation, % at 2 µM; in the data active = activation above about 37%
# CYP2C19 inhib: inhibitors of human CYP2C19; 96,000 compounds, 21% hits; P33261; CYP2C19 Supersomes, luciferin-H EGE luminescence, 30 min; inhibition, % at 5 µM;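 active = CYP2C19 inhibition above a set limit at 5 µM in the primary screen, cut at about 50% in these data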;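 note: plate controls were negative control wells for no effect and 2.5 mM tranylcypromine positive control for full effect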
# Numbers without * were called inactive; . = no result shown.
SMILES,CYP2C9 inhib,CYP2C9 act,sEH inhibitor,CYP2C19 activ,sEH act,CYP2C19 inhib
Cc1cc(-c2cccc([N+](=O)[O-])c2)nc2ccc3ccccc3c12,-11.2,1.1,6.7,1.1,-6.3,-9.3
Cc1cc(C(=O)N/N=C/c2cccc(OC(=O)c3ccco3)c2)n[nH]1,15.6,0.8,7.8,1,-6.7,-4.4
O=S(=O)(Cc1ccccc1)N1CCCCCC1,-4.7,1,4.2,0.3,-1.3,66.0*
CC(=NCCCn1ccnc1)c1c(O)n(Cc2ccccc2)c(=O)[nH]c1=O,78.4*,0.2,-0.2,0.6,2.2,43.8
COc1cc(C(=O)Nc2nc3ccccc3[nH]2)cc(OC)c1OC,.,.,18.6,.,-18.1,.
COc1ccc(NC(=O)C2=C(C)Nc3ncnn3C2c2ccccc2C(F)(F)F)c(OC)c1 (stereo unspecified),45.1,0.5,4.4,0.6,-5.0,38.5
COc1cc(NC(=O)CSc2nnc(-c3ccncc3)n2C2CCCCC2)ccc1NC(=O)c1ccco1,71.5*,0.3,-5.9,0.4,5.6,62.0*
c1ccc(Cc2cc(-c3ccccc3)on2)cc1,.,.,7.8,.,-10.9,.
Cc1nc2c3cnn(-c4ccccc4)c3ncn2n1,6.3,0.9,11.2,0.9,-13.0,9.1
CC1CCc2nc(NC(=O)CN3CCN(c4ccccc4)CC3)sc2C1 (stereo unspecified),7.9,0.9,0.8,0.9,-1.4,7.8
CC1=C(C(=O)N(C)C)C(c2cccs2)NC(=O)N1 (stereo unspecified),.,.,-7.7,.,13.9,.
O=C(CSc1ccc2nnc(-c3ccncc3)n2n1)Nc1ccc2c(c1)OCO2,57.5*,0.4,8.4,0.9,-9.1,6.2
CSc1nc(C)cc(OCCNS(=O)(=O)c2ccc(C)cc2)n1,.,.,-15.2,.,18.9,.
Cc1cc(C)nc(SCC(=O)c2ccc([N+](=O)[O-])cc2)n1,20.5,0.8,2.1,0.1,0.1,92.2*
CCOc1c(Cl)cc(CNCC(C)C)cc1Cl,.,.,3.9,.,-0.8,.
C1CCC(C23CC4CC(CC(C4)C2)C3)NC1 (stereo unspecified),.,.,6.1,.,-6.1,.
O=C(CN1CCCN(Cc2ccc(F)cc2Cl)C1=O)NC1CCCCCC1,0.7,1,6.4,1,-6.3,1.4
c1ccc2c(c1)OCC(c1csc3ncnc(N4CCOCC4)c13)O2 (stereo unspecified),50.3*,0.5,-0.2,0.2,0.7,78.1*
COC(=O)c1ccc(C(C(=O)NCc2ccccc2)N(Cc2cccs2)C(=O)c2cnccn2)cc1 (stereo unspecified),32.1,0.7,0.4,0.9,1.4,7.3
CCn1c2ccccc2c2nnc(SCC(=O)NC(CC(C)C)C(=O)OC)nc21 (stereo unspecified),20.8,0.8,2.4,0,-2.3,96.5*
COc1ccccc1-n1cnnc1SCC(=O)Nc1ncc(Cl)cc1Cl,-6.6,1.1,-5.4,0.7,5.0,27.2
Cc1cccc(NS(=O)(=O)c2cc(C(=O)OCC(=O)Nc3cc(C)on3)ccc2C)c1,83.6*,0.2,.,0.5,.,48.1
Cc1ccc(-c2nc(C#N)c(NCc3ccco3)o2)cc1,58.3*,0.4,.,0.6,.,40.1
COC(=O)c1ccc(C)c(NC(=O)C2COc3ccccc3O2)c1 (stereo unspecified),79.4*,0.2,1.7,0.2,0.8,78.5*
N#Cc1c(-c2ccco2)nc(SCc2ccc(F)cc2)[nH]c1=O,63.1*,0.4,13.6,0.7,-10.5,26.0
SMILES,CYP2C9 inhib,CYP2C9 act,sEH inhibitor,CYP2C19 activ,sEH act,CYP2C19 inhib
C=CCSC1=C(C#N)C(c2ccccc2C)CC(=O)N1 (stereo unspecified),25.0,0.8,-5.5,0.8,1.1,24.5
O=c1cc(CO)oc(CN2CCN(c3ccccc3)CC2)c1O,-11.8,1.1,2.7,1.1,-2.8,-5.3
Cc1noc(C)c1COc1ccc(C(=O)OCC(=O)Nc2ccc3ccccc3c2)cc1,88.3*,0.1,36.3,0.4,-36.7,64.7*
CCOC(=O)c1c(-c2cccs2)csc1NC(=O)CN1CC(C)OC(C)C1 (stereo unspecified),69.0*,0.3,.,0.7,.,32.5
O=C(CC(NS(=O)(=O)c1ccc(Cl)cc1)c1ccco1)NCc1cccnc1 (stereo unspecified),70.3*,0.3,.,0.1,.,88.0*
CCOC(=O)C1=C(C)NC(=O)C1(NC(=O)c1cccnc1)C(F)(F)F (stereo unspecified),-15.8,1.2,-12.2,1,10.6,-1.9
Cc1ccc(NS(=O)(=O)c2ccc(C(=O)N3CCN(c4ccccn4)CC3)cc2)cc1,47.4,0.5,3.6,0.9,-0.5,11.7
COc1ccc(N(Cc2cc3cccc(C)c3[nH]c2=O)S(C)(=O)=O)cc1,-12.2,1.1,-4.3,1,1.9,-2.5
CC(C)N(c1nnc(N)s1)C(C)C,.,.,6.4,.,-7.3,.
CCOC(=O)CC(=O)CSc1nc2nc(C)cc(C)n2n1,17.4,0.8,.,0.8,.,18.9
CC1CN(Cc2ccccc2Cl)CC(C)O1 (stereo unspecified),-3.9,1,4.1,0.8,-2.7,19.0
O=C(COc1ccc(Cl)cc1)NCCCn1ccnc1,90.2*,0.1,18.0,0,-17.5,99.4*
COc1ccc(C)cc1S(=O)(=O)N1CCCC(C(=O)NCC2CCCO2)C1 (stereo unspecified),-8.6,1.1,-4.1,1,0.6,-4.1
COCCN1Cc2cccc(C(=O)NCc3ccccn3)c2C1=O,13.7,0.9,4.0,0.6,-3.4,43.3
C=CCOC(=O)C(C#N)c1nc2ccccc2nc1N1CCN(Cc2ccc3c(c2)OCO3)CC1 (stereo unspecified),57.3*,0.4,.,0.7,.,25.9
O=C(CSc1n[nH]c(-c2ccccc2)n1)Nc1ncc(Br)cc1Br,88.0*,0.1,4.5,0.1,-3.3,86.8*
CCCCCCC1C(C#N)=C(N)OC2=C1C(=O)CCC2 (stereo unspecified),75.3*,0.2,-8.0,0.3,6.3,73.2*
O=C(OCC(=O)N1CCCCC1)c1c[nH]c(=O)[nH]c1=O,89.2*,0.1,-3.0,1,3.2,1.1
O=C(CCC(=O)c1cccs1)NCc1ccc(Cl)cc1,-45.2,1.5,4.5,0.6,-1.5,44.2
CCc1ccc2[nH]c(=O)c(CN(Cc3nnnn3C3CCCC3)C3CCCCC3)cc2c1,82.3*,0.2,.,0.2,.,76.4*
Cc1nc2cccc(C(=O)NCc3ccccc3)c2o1,62.1*,0.4,6.5,1,-7.7,2.9
Cc1cc(-n2nc(C)cc2C)nc(NS(=O)(=O)c2ccccc2)n1,8.8,0.9,.,1,.,-1.7
CCCC1=C(C(=O)OCC)C(/C=C/c2ccccc2)n2ncnc2N1 (stereo unspecified),51.6*,0.5,-5.8,0.1,5.2,91.0*
Cc1cccc(C)c1OCc1nnc(SCC(=O)Nc2nccs2)n1-c1ccccc1,-3.2,1,-8.7,1.1,6.7,-14.1

# Screens (PubChem)
